About 79,000 compounds went through this panel and 15% of them were active in at least one assay; those are over-represented in the sample as a whole. Activity calls are given as the source filed them. Cut-off read from the data, not from the text of the source: active = growth inhibition above about 70%; inactive = the rest.
Assays:
[1] = NCI Yeast Anticancer Drug Screen. Data for the rad52 strain (AID 147);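 note: 0% = growth of vehicle-treated control cultures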; conditions: S. cerevisiae rad52 mutant growth inhibition, active compounds read high
Summary of the method: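 Genetically altered yeast (DNA damage repair defect) treated with compound; inhibition calculated relative to vehicle.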

[2] = NCI Yeast Anticancer Drug Screen. Data for the wt1 strain (AID 149);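 note: 0% = growth of vehicle-treated wt1 cultures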; conditions: S. cerevisiae wt1 strain (SPY 50644) growth inhibition, active compounds read high
Summary of the method: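 Yeast wt1 strain exposed to compounds; growth inhibition measured relative to vehicle-treated controls.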

[3] = NCI Yeast Anticancer Drug Screen. Data for the rad50EPP+ strain (AID 151);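 note: 0% = growth of vehicle-treated control cultures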; conditions: S. cerevisiae rad50 mutant strain, active compounds read high
Summary of the method: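 Strain rad50EPP+; compound exposure; % growth inhibition vs vehicle.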

[4] = NCI Yeast Anticancer Drug Screen. Data for the mgt1 strain (AID 153); conditions: S. cerevisiae mgt1 mutant growth inhibition, active compounds read high
Summary of the method: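 Read-out: yeast growth inhibition vs vehicle control. Strain mgt1, drawn from a panel altered in DNA damage repair or cell cycle control.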

[5] = NCI Yeast Anticancer Drug Screen. Data for the rad50 strain (AID 155);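 note: 0% = growth of vehicle-only cultures of the same strain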; conditions: S. cerevisiae rad50 strain growth inhibition, active compounds read high
Summary of the method: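 Yeast carrying a defined DNA repair defect were exposed to test compounds, and growth was compared with vehicle-treated controls to give percent inhibition.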

[6] = NCI Yeast Anticancer Drug Screen. Data for the mec2-1 strain (AID 157); conditions: S. cerevisiae mec2-1 strain, active compounds read high
Summary of the method: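 Cells of the genetically defined mec2-1 yeast strain are incubated with test compound. Inhibition of growth is calculated against vehicle-treated controls.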

[7] = NCI Yeast Anticancer Drug Screen. Data for the rad14 strain (AID 159);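 note: 0% = growth of vehicle-treated control cultures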; conditions: S. cerevisiae rad14 strain growth inhibition, active compounds read high
Summary of the method: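 Yeast cells carrying a defined DNA-repair defect were exposed to compounds, and growth inhibition was calculated relative to vehicle-treated control cultures.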

[8] = NCI Yeast Anticancer Drug Screen. Data for the sgs1 mgt1 strain (AID 161);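 note: 0% = growth of cultures given vehicle only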; conditions: S. cerevisiae sgs1 mgt1 strain, active compounds read high
Summary of the method: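 Read-out: growth inhibition vs vehicle controls. Cells: mutant yeast strain deficient in DNA damage repair.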

[9] = NCI Yeast Anticancer Drug Screen. Data for the CLN2oe strain (AID 163);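 note: 0% = growth of vehicle-only control cultures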; conditions: S. cerevisiae CLN2oe strain, active compounds read high
Summary of the method: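 Strain altered in cell-cycle control, incubated with compound; growth compared to solvent-treated controls.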

[10] = NCI Yeast Anticancer Drug Screen. Data for the cln2 rad14 strain (AID 165);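 note: 0% = growth equal to vehicle treated cultures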; conditions: S. cerevisiae cln2 rad14 strain, active compounds read high
Summary of the method: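 The screen exposed genetically defined yeast (cln2 rad14) to test compounds and scored growth inhibition relative to vehicle-treated controls.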

[11] = NCI Yeast Anticancer Drug Screen. Data for the bub3 strain (AID 167); conditions: S. cerevisiae bub3 mutant strain, active compounds read high
Summary of the method: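 Compounds were applied to a genetically altered yeast strain carrying a cell-cycle control defect. Growth inhibition was scored against vehicle-treated controls.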

[12] = NCI Yeast Anticancer Drug Screen. Data for the wt2 strain (AID 169);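 note: 0% = growth of vehicle-treated yeast cultures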; conditions: S. cerevisiae wt2 strain growth inhibition, active compounds read high
Summary of the method: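 Steps: yeast strain treated with compound; growth recorded; inhibition calculated relative to cultures given vehicle alone.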

[13] = NCI Yeast Anticancer Drug Screen. Data for the mlh1 strain (AID 171);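 note: 0% = growth of vehicle-treated control cultures of the same strain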; conditions: S. cerevisiae mlh1 strain growth inhibition, active compounds read high
Summary of the method: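 Yeast screen: mutant strain plus compound, growth scored against vehicle control wells.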

[14] = NCI Yeast Anticancer Drug Screen. Data for the sgs1 strain (AID 173);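 note: 0% = growth of vehicle-only control cultures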; conditions: S. cerevisiae sgs1 mutant, active compounds read high
Summary of the method: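 Inhibition of yeast growth served as the measure. The mutant strain was treated with each compound, and growth was normalised to cultures receiving vehicle alone.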

[15] = NCI Yeast Anticancer Drug Screen. Data for the mlh1 rad18 strain (AID 175); conditions: S. cerevisiae mlh1 rad18 strain growth inhibition, active compounds read high
Summary of the method: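 Compound-treated yeast growth, normalised to vehicle controls. Strain bears defined DNA repair mutations.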

[16] = NCI Yeast Anticancer Drug Screen. Data for the rad18 strain (AID 177); conditions: S. cerevisiae rad18 mutant growth inhibition, active compounds read high
Summary of the method: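 Inhibition values reflect reduced yeast growth compared with vehicle-treated controls, using a strain engineered with a DNA damage repair defect.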

[17] = at 5.0 µM (retest, dose inferred, filed as 0.5)
[18] = at 50.0 µM (retest, dose inferred, filed as 5.0)

Measured: growth inhibition

CCOC(=O)c1cc([N+](=O)[O-])cc([N+](=O)[O-])c1Sc1ncnc2nc[nH]c12
inactive: [1]; at 1.2 µM 13% | [1]; at 3.7 µM 2% | [1]; at 11.0 µM 11% | [1]; at 33.0 µM 62% | [2]; at 1.2 µM -29% | [2]; at 3.7 µM -44% | [2]; at 11.0 µM -32% | [2]; at 33.0 µM 50% | [3]; at 1.2 µM -6% | [3]; at 3.7 µM -11% | [3]; at 11.0 µM 13% | [3]; at 33.0 µM 62% | [4]; at 1.2 µM -17% | [4]; at 3.7 µM -18% | [4]; at 11.0 µM -8% | [5]; at 1.2 µM -15% | [5]; at 3.7 µM -15% | [5]; [17] 36% | [5]; at 11.0 µM 1% | [5]; at 33.0 µM 68% | [5]; at 50.0 µM 36% | [6]; at 1.2 µM -33% | [6]; at 3.7 µM -28% | [6]; [17] 22% | [6]; at 11.0 µM -2% | [6]; at 33.0 µM 65% | [6]; [18] 69% | [6]; at 50.0 µM 60% | [7]; at 1.2 µM -30% | [7]; at 3.7 µM -21% | [7]; at 11.0 µM -9% | [7]; at 33.0 µM 66% | [8]; [17] 52% | [8]; at 50.0 µM 62% | [9]; at 1.2 µM -19% | [9]; at 3.7 µM -33% | [9]; at 11.0 µM -23% | [9]; at 33.0 µM 54% | [10]; [17] 5% | [10]; [18] -16% | [11]; at 1.2 µM -26% | [11]; at 3.7 µM -12% | [11]; [17] 38% | [11]; at 11.0 µM -11% | [11]; at 50.0 µM 59.5% | [12]; at 1.2 µM -29% | [12]; at 3.7 µM -22% | [12]; at 11.0 µM -24% | [12]; at 33.0 µM 18% | [13]; at 1.2 µM -31% | [13]; at 3.7 µM 2% | [13]; at 11.0 µM 2% | [14]; at 1.2 µM -11% | [14]; at 3.7 µM -5% | [14]; at 11.0 µM 2% | [15]; [17] 42% | [16]; at 1.2 µM -18% | [16]; at 3.7 µM -7% | [16]; at 11.0 µM 28%
active: [1]; at 100.0 µM 95% | [2]; at 100.0 µM 97% | [3]; at 100.0 µM 82% | [4]; at 33.0 µM 83% | [4]; at 100.0 µM 98% | [5]; [18] 75% | [5]; at 100.0 µM 96% | [6]; at 100.0 µM 97% | [7]; at 100.0 µM 97% | [8]; [18] 75% | [9]; at 100.0 µM 97% | [10]; at 50.0 µM 77.2% | [11]; at 33.0 µM 70% | [11]; [18] 70% | [11]; at 100.0 µM 96% | [12]; at 100.0 µM 96% | [13]; at 33.0 µM 85% | [13]; at 100.0 µM 97% | [14]; at 33.0 µM 74% | [14]; at 100.0 µM 96% | [15]; [18] 89% | [15]; at 50.0 µM 78.5% | [16]; at 33.0 µM 81% | [16]; at 100.0 µM 97%
